Reference: PubChem BioAssay (Tox21)
Records with an inconclusive call do not appear. Values without a mark were called inactive. The source made the active and inactive calls. Calls come from the whole dose curve.

test: qHTS assay to identify small molecule antagonists of the sonic hedgehog signaling (Shh) pathway (AID 1259369); settings: NIH/3T3 Gli1-Luc reporter, Shh antagonist, luminescence 24 h; series mostly up to 92.4 µM; activity change, negative = inhibition: at the top concentration; note: nearly all actives have a fitted effect of over 45% in size
Source text: U.S. Tox21 Program National Center for Advancing Translational Sciences [NCATS] NIH Chemical Genomics Center [NCGC] U.S. Environmental Protection Agency [EPA] National Institutes of Environmental Health Sciences [NIEHS] National Toxicology Program [NTP] U.S. Food and Drug Administration [FDA] Tox21 Assay Overview: The sonic hedgehog (Shh) pathway is essential for normal embryonic development. Dysregulation of the Shh pathway can cause severe developmental defects in organs. Therefore chemicals that interfere with the pathway are potential developmental toxicants. A cell line designated 3T3Gli1-Luc (DMB/OARSA/CFSAN/FDA, Laurel, MD), a NIH/3T3 derived clone containing stably integrated Gli1-Luc reporter is used to detect chemical interference of the Shh pathway, by changes in the expression of the firefly Luc gene under the control of the Gli1 transcriptional response element. This cell line was used to screen Tox21 libraries for identifying and prioritizing the potential developmental toxicants that interfere Shh pathway. Conditioned medium-stimulated mode was used to screen for chemicals inhibiting Shh signaling.
Tox21 Assay Protocol Summary: 3T3 Gli1-Luc cells were dispensed at 2,000 per well in 5uL of culture medium into white solid bottom 1536-well plates (Greiner Bio-One, Monroe, NC) using a Multidrop Combi (Thermo Scientific, Waltham, MA) dispenser. The assay plates were incubated at 37 C and 5% CO2 for 4hr, and then 23nL of compounds dissolved in DMSO and positive control were transferred using a Pintool station (Wako, San Diego, CA). The compound transfer was followed by the addition of 1ul conditioned medium or assay buffer using two separate tips of Flying Reagent Dispenser (FRD, Aurora Discovery, San Diego, CA). The assay plates were incubated at 37C and 5% CO2 for 24hr. For luciferase read, 4uL of Amplite Luciferase reporter gene assay reagent (AAT Bioquest, Inc. Sunnyvale, CA) was added to each well of the assay plates using FRD and incubated at room temperature for 30min. The luminescence signal was measured using a ViewLux plate reader (Perkin Elmer, Shelton, CT).
% is set by controls: 0 for no effect and ±100 for the full control effect; potency is the fitted concentration of half-maximal effect.

SMILES | activity change, negative = inhibition | Potency
CCCC(=O)OC(=O)CCC | 4.94% | 
Cc1ccccc1S(N)(=O)=O | -9.56% | 
CNC1CCCN(c2c(F)cc3c(=O)c(C(=O)O)cn(C4CC4)c3c2OC)C1 (stereo not given) | 18.9% [at 42.5 µM] | 
CC(=O)OCCC1CCCCC1 | 6.42% | 
CCCCCCCC(=O)OCCCCCC | -1.69% | 
CCSC(=O)N(CC)CC | 0% | 
CCCCC(CC)COS(=O)(=O)O (stereo not given) | 7.37% | 
CN=C(N)NC(=O)Nc1c(C)cccc1C | 9.56% [at 42.5 µM] | 
C=Cc1ccc(OC(C)=O)cc1 | -9.75% | 
Cc1oc(=O)oc1COC(=O)[C@@H]1N2C(=O)[C@@H](NC(=O)[C@H](N)c3ccccc3)[C@H]2SC1(C)C | 11.2% [at 42.5 µM] | 
CCCCCCCCCCCCCCN(C)C | 19.6% [at 19 µM] | 
O[C@@H](CNC[C@H](O)[C@H]1CCc2cc(F)ccc2O1)[C@@H]1CCc2cc(F)ccc2O1 |  | 13.3 µM (active)
CCNc1nc(N)nc(Cl)n1 | -27.4% | 
O=C(O)CCC(=O)c1ccc(-c2ccccc2)cc1 | 30.6% [at 42.5 µM] | 
CCN(CC)C(=O)/C(C#N)=C/c1cc(O)c(O)c([N+](=O)[O-])c1 | -18.7% [at 42.5 µM] | 
CC(C)C1CCC(C(=O)N[C@H](Cc2ccccc2)C(=O)O)CC1 (stereo not given in full) | 11% [at 42.5 µM] | 
COc1cc(S(=O)(=O)Nc2ccccc2)c(OC)cc1N | -18.9% | 
CC(=O)NCCO | -13.4% | 
CC(CN(CCN(CC(C)OCCO)CC(C)OCCO)CC(C)OCCO)OCCO (stereo not given) | -10% | 
CC(C)CC(O)CC(C)C | 10.8% | 

SMILES | activity change, negative = inhibition | Potency
O=C(c1ccccc1)C1CCC1 | 8.44% | 
O=C(NC(Cc1cc(=O)[nH]c2ccccc12)C(=O)O)c1ccc(Cl)cc1 (stereo not given) | -2.39% [at 42.5 µM] | 
CC[C@H]1OC(=O)[C@H](C)[C@@H](O[C@H]2C[C@@](C)(OC)[C@@H](O)[C@H](C)O2)[C@H](C)[C@@H](O[C@@H]2O[C@H](C)C[C@H](N(C)C)[C@H]2O)[C@](C)(O)C[C@@H](C)C(=O)[C@H](C)[C@@H](O)[C@]1(C)O | 0% [at 42.5 µM] | 
CCCCCCCCCCCCCCCC(=O)OCC | -0.977% | 
COC(C)(C)OC | 0.295% | 
O=C(O)c1cccc(C[C@@H]2COc3ccc(OCc4nc5cc(F)ccc5s4)cc3[C@@H]2O)c1 | -4.93% | 
COC(=O)Nc1nc2ccc(C(=O)C3CC3)cc2[nH]1 | -2.83% [at 42.5 µM] | 
CCCCCCOC(=O)CCCCC | 13.1% | 
Nc1nc2ccc(OC(F)(F)F)cc2s1 | 4.15% [at 42.5 µM] | 
CC(C)(C)CCCCCCOC(=O)c1ccccc1C(=O)OCCCCCCC(C)(C)C | 0.758% | 
O=c1[nH][nH]c(=O)c2cc([N+](=O)[O-])ccc12 | 4.08% | 
COC(OC)OC | 0% | 
CC(C)(C)C(O)/C=C/c1ccc2c(c1)OCO2 (stereo not given) | 21.2% [at 42.5 µM] | 
CCN(CC)CCNC(=O)c1cc(Cl)c(N)cc1OC | 4.86% [at 42.5 µM] | 
Cc1cccc2sc(N)nc12 | -13.8% | 
C=C(C)C(=O)OCCC(F)(F)C(F)(F)C(F)(F)C(F)(F)C(F)(F)C(F)(F)F | 13.5% | 
CCN(CC)CC(=O)Nc1c(C)cccc1C(=O)OC | 65.1% [at 42.5 µM] | 
Nc1ccc(NC(=O)c2ccc(N)cc2)cc1 | 0.376% | 
CCC1CCC(CCC(=O)O)C1 (stereo not given) | 4.64% | 
O=[N+]([O-])C1(Br)COCOC1 |  | 43.3 µM (active)
